This is one part of a sample in which the strongest signals are shown more often than they occur.
Assays:
Assay in all cases: glycan array binding signal (z-score within array); higher = stronger binding
Settings in all cases: glycan notation: IUPAC condensed, linker removed
[1] = target: Fuc(a1-2)Gal(b1-3)GalNAc(b1-4)[Neu5Ac(a2-3)]Gal(b1-4)Glc
Outline: (§1)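 Glycan array data were curated from 3228 arrays in the Consortium for Functional Glycomics database and kept only where the protein sequence was available. Glycan names were converted to IUPAC-condensed notation, and columns mapping to the same glycan were averaged. The binding signal is a within-array Z-score, averaged across arrays of the same protein sequence at different concentrations or buffers and across linkers. Negative Z-scores can be read as non-binding.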

Fuc(a1-2)Gal(b1-3)GlcNAc = target: Fuc(a1-2)Gal(b1-3)GlcNAc
Outline: as §1

Fuc(a1-2)Gal(b1-4)Glc = target: Fuc(a1-2)Gal(b1-4)Glc
Outline: as §1

[2] = target: Fuc(a1-2)Gal(b1-4)GlcNAc6S
Outline: as §1

[3] = target: Fuc(a1-2)Gal(b1-4)[Fuc(a1-3)]GlcNAc(b1-2)Man(a1-3)[Fuc(a1-2)Gal(b1-4)[Fuc(a1-3)]GlcNAc(b1-2)Man(a1-6)]Man(b1-4)GlcNAc(b1-4)[Fuc(a1-6)]GlcNAc
Outline: as §1

[4] = target: Fuc(a1-2)[Gal(a1-3)]Gal(b1-3)GlcNAc
Outline: as §1

[5] = target: Fuc(a1-2)[Gal(a1-3)]Gal(b1-3)GlcNAc(b1-2)Man(a1-3)[Fuc(a1-2)[Gal(a1-3)]Gal(b1-3)GlcNAc(b1-2)Man(a1-6)]Man(b1-4)GlcNAc(b1-4)GlcNAc
Outline: as §1

[6] = target: Fuc(a1-2)[Gal(a1-3)]Gal(b1-4)Glc
Outline: as §1

[7] = target: Fuc(a1-2)[Gal(a1-3)]Gal(b1-4)GlcNAc
Outline: as §1

[8] = target: Fuc(a1-2)[Gal(a1-3)]Gal(b1-4)GlcNAc(b1-2)Man
Outline: as §1

[9] = target: Fuc(a1-2)[Gal(a1-3)]Gal(b1-4)GlcNAc(b1-2)Man(a1-3)[Fuc(a1-2)[Gal(a1-3)]Gal(b1-4)GlcNAc(b1-2)Man(a1-6)]Man(b1-4)GlcNAc(b1-4)[Fuc(a1-6)]GlcNAc
Outline: as §1

[10] = target: Fuc(a1-2)[Gal(a1-3)]Gal(b1-4)GlcNAc(b1-6)GalNAc
Outline: as §1

[11] = target: Fuc(a1-2)[GalNAc(a1-3)]Gal(b1-3)GlcNAc
Outline: as §1

[12] = target: Fuc(a1-2)[GalNAc(a1-3)]Gal(b1-4)GlcNAc(b1-2)Man
Outline: as §1

[13] = target: Fuc(a1-2)[GalNAc(a1-4)]Gal(b1-4)GlcNAc
Outline: as §1

[14] = target: Fuc(a1-3)[Gal(b1-4)]GlcNAc(b1-6)[Gal(b1-3)GlcNAc(b1-3)]Gal(b1-4)Glc
Outline: as §1

[15] = target: Fuc(a1-3)[Gal3S(b1-4)]GlcNAc
Outline: as §1

[16] = target: Gal(a1-3)Gal(b1-3)[Fuc(a1-4)]GlcNAc(b1-2)Man(a1-3)[Gal(a1-3)Gal(b1-3)[Fuc(a1-4)]GlcNAc(b1-2)Man(a1-6)]Man(b1-4)GlcNAc(b1-4)GlcNAc
Outline: as §1

[17] = target: Gal(a1-3)Gal(b1-4)GlcNAc(b1-2)Man
Outline: as §1

Gal(a1-3)GalNAc = target: Gal(a1-3)GalNAc
Outline: as §1

[18] = target: Gal(a1-4)Gal(b1-3)GlcNAc(b1-2)Man(a1-3)[Gal(a1-4)Gal(b1-3)GlcNAc(b1-2)Man(a1-6)]Man(b1-4)GlcNAc(b1-4)GlcNAc
Outline: as §1

Gal(b1-2)Gal = target: Gal(b1-2)Gal
Outline: as §1

[19] = target: Gal(b1-3)GlcNAc(b1-3)Gal(b1-4)[Fuc(a1-3)]GlcNAc
Outline: as §1

[20] = target: Gal(b1-3)[Fuc(a1-4)]GlcNAc(b1-6)GalNAc
Outline: as §1

[21] = target: Gal(b1-4)GlcNAc(b1-2)Man(a1-3)[Gal(b1-4)GlcNAc(b1-2)Man(a1-6)][GlcNAc(b1-4)]Man(b1-4)GlcNAc(b1-4)[Fuc(a1-6)]GlcNAc
Outline: as §1

[22] = target: Gal(b1-4)GlcNAc(b1-2)Man(a1-6)[GlcNAc(b1-2)Man(a1-3)]Man(b1-4)GlcNAc(b1-4)GlcNAc
Outline: as §1

[23] = target: Gal(b1-4)GlcNAc(b1-3)Gal(b1-4)GlcNAc(b1-3)Gal(b1-4)GlcNAc
Outline: as §1

B1: Gal 8 (Mus musculus), Q9JL15 (protein)
chain: MGGSHHHHHHGMASMLSLNNLQNIIYNPIIPYVGTITEQLKPGSLIVIRGHVPKDSERFQVDFQLGNSLKPRADVAFHFNPRFKRSSCIVCNTLTQEKWGWEEITYDMPFRKEKSFEIVFMVLKNKFQVAVNGRHVLLYAHRISPEQIDTVGIYGKVNIHSIGFRFSSASALPHTLGDLQSMETSALGLTQINRENIQKPGKLQLSLPFEARLNASMGPGRTVVIKGEVNTNARSFNVDLVAGKTRDIALHLNPRLNVKAFVRNSFLQDAWGEEERNITCFPFSSGMYFEMIIYCDVREFKVAINGVHSLEYKHRFKDLSSIDTLSVDGDIRLLDVRSW
- glycan array binding signal (z-score) [1]: -0.259
- glycan array binding signal (z-score) (Fuc(a1-2)Gal(b1-3)GlcNAc): 0.14
- glycan array binding signal (z-score) (Fuc(a1-2)Gal(b1-4)Glc): 0.021
- glycan array binding signal (z-score) [2]: -0.038
- glycan array binding signal (z-score) [3]: -0.529
- glycan array binding signal (z-score) [4]: 3.88
- glycan array binding signal (z-score) [5]: 3.71
- glycan array binding signal (z-score) [6]: 2.26
- glycan array binding signal (z-score) [7]: 3.76
- glycan array binding signal (z-score) [8]: 2.84
- glycan array binding signal (z-score) [9]: 3.64
- glycan array binding signal (z-score) [10]: -0.535
- glycan array binding signal (z-score) [11]: 1
- glycan array binding signal (z-score) [12]: 3.48
- glycan array binding signal (z-score) [13]: -0.537
- glycan array binding signal (z-score) [14]: 0.008
- glycan array binding signal (z-score) [15]: -0.521
- glycan array binding signal (z-score) [16]: -0.204
- glycan array binding signal (z-score) [17]: 0.378
- glycan array binding signal (z-score) (Gal(a1-3)GalNAc): -0.533
- glycan array binding signal (z-score) [18]: -0.534
- glycan array binding signal (z-score) (Gal(b1-2)Gal): -0.521
- glycan array binding signal (z-score) [19]: 0.099
- glycan array binding signal (z-score) [20]: -0.515
- glycan array binding signal (z-score) [21]: -0.123
- glycan array binding signal (z-score) [22]: -0.108
- glycan array binding signal (z-score) [23]: 0.937

— the supplement of paper PMC8728848
